In article PMC5540273 (PLoS ONE, 2017):

Columns and labels:
Settings in all cases: concentration: 1 μM, replicates: in singlicate; n = 1
HPK1 = test system: HPK1
HUNK = test system: HUNK
ICK = test system: ICK
IGF1R = test system: IGF1R
IKK-alpha = test system: T1, IKK-alpha
T1 construct: gene CHUK

IKK-beta = test system: T2, IKK-beta
T2 construct: gene IKBKB

IKK-epsilon = test system: T3, IKK-epsilon
T3 construct: gene IKBKE

INSRR = test system: INSRR
INSR = test system: INSR
IRAK1 = test system: IRAK1
IRAK3 = test system: IRAK3
IRAK4 = test system: IRAK4
ITK = test system: ITK
[1] = test system: JAK1(JH1domain-catalytic)
[2] = test system: JAK1(JH2domain-pseudokinase)
[3] = test system: JAK2(JH1domain-catalytic)
[4] = test system: JAK3(JH1domain-catalytic)
JNK1 = test system: T4, JNK1
T4 construct: gene MAPK8

JNK2 = test system: T5, JNK2
T5 construct: gene MAPK9

JNK3 = test system: T6, JNK3
T6 construct: gene MAPK10
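Note: KINOMEscan kinase panel screen.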

| Compound | %Inh (HPK1) [%] | %Inh (HUNK) [%] | %Inh (ICK) [%] | %Inh (IGF1R) [%] | %Inh (IKK-alpha) [%] | %Inh (IKK-beta) [%] | %Inh (IKK-epsilon) [%] | %Inh (INSRR) [%] | %Inh (INSR) [%] | %Inh (IRAK1) [%] | %Inh (IRAK3) [%] | %Inh (IRAK4) [%] | %Inh (ITK) [%] | %Inh [1] [%] | %Inh [2] [%] | %Inh [3] [%] | %Inh [4] [%] | %Inh (JNK1) [%] | %Inh (JNK2) [%] | %Inh (JNK3) [%] |
| --- | --- | --- | --- | --- | --- | --- | --- | --- | --- | --- | --- | --- | --- | --- | --- | --- | --- | --- | --- | --- |
| C[C@@H](Oc1cc(-n2cnc3ccc(NC(=O)NC(C)(C)C)cc32)sc1C(N)=O)c1ccccc1Cl [GSK346294] | 35 | 0 | 0 | 0 | 0 | 0 | 23 | 0 | 0 | 15 | 12 | 0 | 14 | 2 | 0 | 0 | 0 | 0 | 6 | 0 |
| Cc1c(Cn2c(C)nn3c(=O)cc(N4CCOC(C)C4)nc23)cccc1C(F)(F)F (centres unmarked) [GSK2344444] | 9 | 0 | 0 | 7 | 12 | 18 | 5 | 3 | 17 | 0 | 0 | 13 | 7 | 2 | 0 | 19 | 38 | 0 | 8 | 2 |
| O=C(c1ccc(-c2cc(-c3c[nH]nc3-c3ccccn3)ccn2)cc1)N1CCOCC1 [GW812171] | 0 | 33 | 0 | 0 | 46 | 0 | 0 | 0 | 21 | 14 | 0 | 0 | 5 | 0 | 48 | 37 | 0 | 30 | 19 | 2 |
| COc1ccc(Nc2nccc(N3CCC(NC(=O)Nc4cc(C)ccc4C)C3)n2)cc1 (centres unmarked) [GSK1379741] | 36 | 0 | 13 | 0 | 0 | 21 | 0 | 0 | 0 | 18 | 19 | 16 | 10 | 23 | 0 | 0 | 0 | 24 | 0 | 5 |
| O=C1Cc2cc(Nc3nc(NCc4cccc(S(=O)(=O)C(F)(F)F)c4)ncc3C(F)(F)F)ccc2N1 | 0 | 8 | 0 | 0 | 20 | 8 | 0 | 0 | 0 | 14 | 0 | 22 | 0 | 28 | 0 | 7 | 7 | 9 | 0 | 0 |
| c1ccc(-c2cc(-c3c[nH]nc3-c3ccccn3)ccn2)cc1 [GW576604] | 25 | 16 | 0 | 19 | 0 | 0 | 0 | 0 | 2 | 7 | 0 | 9 | 3 | 17 | 0 | 6 | 0 | 35 | 65 | 70 |
| Cc1cccc(Cn2ccn3c(=O)cc(N4CCOCC4)nc23)c1 [GSK2297542] | 37 | 0 | 5 | 29 | 0 | 0 | 15 | 0 | 9 | 20 | 20 | 7 | 24 | 14 | 0 | 0 | 0 | 17 | 31 | 8 |
| Cl.Oc1cccc(Nc2ccnc3cc(-c4ccncc4)ccc23)c1 [GW494601] | 37 | 11 | 0 | 13 | 23 | 0 | 20 | 0 | 0 | 22 | 57 | 1 | 0 | 65 | 0 | 50 | 18 | 14 | 37 | 21 |
| NS(=O)(=O)CCc1cccc(Nc2nccc(-c3c(-c4cccc(NC(=O)c5c(F)cccc5F)c4)nn4ccccc34)n2)c1 [GSK336735] | 56 | 0 | 0 | 73 | 0 | 0 | 33 | 62 | 39 | 0 | 16 | 9 | 20 | 18 | 0 | 0 | 77 | 36 | 55 | 16 |
| CN(C(=O)c1ccc(-c2cc(-c3c[nH]nc3-c3ccccn3)ccn2)cc1)C1CCOCC1 [GW810083] | 30 | 0 | 78 | 0 | 0 | 0 | 0 | 0 | 0 | 0 | 0 | 0 | 5 | 0 | 0 | 0 | 0 | 42 | 45 | 38 |
| Fc1ccc(-c2nn3c(OCC(F)(F)F)cccc3c2-c2ccncc2)cc1 [GW514784] | 6 | 31 | 0 | 0 | 0 | 0 | 22 | 0 | 0 | 19 | 0 | 0 | 9 | 24 | 14 | 4 | 0 | 97.6 | 99.9 | 99.9 |
| O=C(NCCNc1ccnc(Nc2ccc(F)cc2)n1)c1cc2ccccc2s1 [GSK1379874] | 33 | 12 | 0 | 0 | 0 | 0 | 22 | 0 | 0 | 16 | 0 | 10 | 6 | 12 | 0 | 0 | 0 | 13 | 0 | 0 |
| CNc1ncnc2[nH]ncc12 [SKF-18355] | 0 | 34 | 0 | 0 | 0 | 0 | 0 | 0 | 7 | 9 | 0 | 0 | 0 | 0 | 31 | 20 | 2 | 8 | 1 | 0 |
| O=c1cc(N2CCOCC2)nc2n(Cc3cccc(C(F)(F)F)c3)ccn12 [GSK2297543] | 20 | 41 | 0 | 0 | 0 | 0 | 7 | 0 | 14 | 0 | 0 | 0 | 9 | 2 | 0 | 0 | 0 | 0 | 10 | 0 |
| COc1ccc(COc2cc(-n3cnc4ccccc43)sc2C(N)=O)cc1 [GSK1024304] | 45 | 14 | 0 | 8 | 0 | 17 | 0 | 0 | 13 | 0 | 2 | 2 | 14 | 0 | 0 | 0 | 0 | 18 | 33 | 10 |
| NS(=O)(=O)c1cccc(-c2ccc3nccc(-c4cccc(S(N)(=O)=O)c4)c3c2)c1 [GW867253] | 0 | 17 | 0 | 0 | 0 | 0 | 0 | 6 | 0 | 12 | 0 | 0 | 0 | 0 | 38 | 8 | 0 | 30 | 5 | 0 |
| O=c1cc(N2CCOCC2)nc2n(Cc3cccc(Cl)c3Cl)c(C3CC3)nn12 [GSK2358994] | 14 | 0 | 4 | 0 | 0 | 0 | 0 | 0 | 0 | 0 | 0 | 0 | 4 | 9 | 3 | 6 | 0 | 19 | 0 | 0 |
| Cc1ccc(C(=O)NCC(N)=O)cc1-n1c(C)cc(OCc2ccc(F)cc2F)c(Br)c1=O | 0 | 0 | 0 | 5 | 0 | 0 | 0 | 0 | 0 | 0 | 15 | 0 | 22 | 0 | 49 | 0 | 4 | 0 | 0 | 0 |
| COC(=O)Nc1nc2cc(Oc3ccc(NC(=O)Nc4cc(F)ccc4F)cc3)ccc2[nH]1.Cl [GW701424] | 30 | 20 | 0 | 18 | 33 | 4 | 16 | 0 | 0 | 36 | 0 | 6 | 0 | 26 | 0 | 1 | 0 | 0 | 2 | 0 |
